# Measured values published in PubChem BioAssay (NCI).
# Compounds without any hit were thinned out: in the full panel of roughly 83,000, 20% have a hit.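 Interpretation: 100, growth as untreated; towards 0, rising growth inhibition; 0, no net growth; 0 to -100, cell death. Compounds scoring below 10 were considered active.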 Unmarked numbers belong to inactive results. Active and inactive are the calls of the source.
# Tests used:
# Experiment in all cases: NCI-60 one-dose screen, 48 h (100 = growth as untreated, 0 = no growth, -100 = all killed)
# Details in all cases: 10 µM unless noted
# SR leukemia = tested on: SR leukemia
# RPMI-8226 leukemia = tested on: RPMI-8226 leukemia
# OVCAR-8 ovarian = tested on: OVCAR-8 ovarian
# OVCAR-5 ovarian = tested on: OVCAR-5 ovarian
# OVCAR-4 ovarian = tested on: OVCAR-4 ovarian
# SK-OV-3 ovarian = tested on: SK-OV-3 ovarian
# IGROV1 ovarian = tested on: IGROV1 ovarian
# OVCAR-3 ovarian = tested on: OVCAR-3 ovarian
# HS 578T breast = tested on: HS 578T breast
# NCI/ADR-RES ovarian = tested on: NCI/ADR-RES ovarian
SMILES,growth (SR leukemia),growth (RPMI-8226 leukemia),growth (OVCAR-8 ovarian),growth (OVCAR-5 ovarian),growth (OVCAR-4 ovarian),growth (SK-OV-3 ovarian),growth (IGROV1 ovarian) [%],growth (OVCAR-3 ovarian),growth (HS 578T breast),growth (NCI/ADR-RES ovarian)
O=C1/C(=C/c2ccc3c(c2)OCO3)SC(=S)N1CCc1ccc(O)cc1,101%,89.8%,101%,111%,82.9%,104%,75.9,101%,96.7%,97.4%
O=C1Nc2ccc(Br)cc2C12Oc1ccccc1C1CC(c3ccc(F)cc3)=NN12 (centres undefined),87.1%,84%,93.7%,111%,85.5%,102%,,96.3%,89.1%,
C=C1c2nc3ccccc3n2C=C(c2cccc(Cl)c2)N1Cc1ccc(OC)cc1,-17.4% (active),-15.6% (active),9.77% (active),35.3%,32.4%,5.13% (active),,-28.1% (active),15.5%,10.2%
O=c1ccccc(-c2ccc(Br)cc2)c1O,4.69% (active),9.5% (active),13%,54.9%,30%,19.7%,12.4,25.8%,51.8%,7.78% (active)
COc1ccc(C2Nc3c(c(C(C)(C)C)nn3-c3ccccc3)C(=O)CS2)cc1 (centres undefined),87%,82.7%,98.4%,108%,114%,106%,84.3,101%,118%,94.8%
COc1cc(C2CC(=O)c3ccccc3N2)cc(OC)c1OC (centres undefined),99.6%,91.3%,94.3%,103%,97.4%,,99,110%,99.1%,101%
CC(=O)c1cc(C(=O)c2ccc3c(c2)Sc2ccccc2N3)n2ccccc12,9.43% (active),5.63% (active),6.54% (active),68.2%,40.9%,,15,-16.8% (active),24.9%,22.1%
COc1ccc(O)c(N=Nc2nccs2)c1,13.4%,25.3%,52.1%,120%,37.1%,85.2%,,39.9%,103%,53.6%
COc1cc2c(cc1-c1c(C)noc1C)ncc1nc(C3CCOCC3)n([C@H](C)COC(F)F)c12,28.3%,18%,42.6%,68.4%,47.9%,,58.8,35.2%,16.8%,38.4%
COc1cc2c(cc1-c1c(C)noc1C)ncc1nc(C3CCCC3)n([C@H](C)COC(F)F)c12,18.7%,14.7%,38.6%,78%,40.9%,7.48% (active),,36.5%,11%,35.5%
COc1ccc(/C=C\c2cc(OC)c(OC)c(OC)c2)cc1OCC(=O)Nc1ccc2nc(C)sc2c1,12.2%,-8.5% (active),9.11% (active),112%,43%,,25.2,41.6%,36.4%,0.808% (active)
CN(C)CCCNc1c2ccccc2nc2ccccc12,86.9%,100%,92%,97.9%,87.4%,,97.5,103%,75.7%,
CC(=O)c1nc2ccccc2n1CC(=O)c1cccc(Cl)c1,-12.6% (active),-11.8% (active),10.1%,47.5%,22.9%,17.5%,,-31.3% (active),19%,13.9%
Cc1cc(N2CCCCC2)nc(NC2CCCC(Nc3ccnc4cc(Cl)ccc34)C2)n1 (centres undefined),-53.5% (active),-52.4% (active),-82.9% (active),11.2%,-38.8% (active),-71.7% (active),,-69% (active),-48.6% (active),-41.8% (active)
O=Nc1c(O)c(Cl)cc2ccccc12,71.7%,40.1%,68.6%,115%,78.9%,,59.1,67.3%,89.4%,72.2%
CN(CCCCCl)P(=O)(OCc1ccc([N+](=O)[O-])o1)C(F)(F)c1ccc(CC(=O)NC[C@@H](O)/C=C\[C@@H](O)[C@H](CO)Cc2ccccc2)cc1 (some centres undefined),47.7%,77.1%,95.1%,111%,95.2%,,99.4,107%,103%,
O=C1/C(=C/N2N=C(c3ccc4ccccc4c3)CC2c2ccccc2O)SC(=S)N1c1cccnc1 (centres undefined),29.2%,-8.29% (active),28.3%,68.6%,66.1%,39.4%,,7.76% (active),13.2%,23.6%
CCOC(=O)c1cc(C(=O)c2ccc(O)c(O)c2)n2ccc(-c3ccn4c(C(=O)c5ccc(O)c(O)c5)cc(C(=O)OCC)c4c3)cc12,62.3%,74.4%,91.4%,121%,86.5%,100%,,101%,85.8%,102%
CS(=O)(=O)c1ccc(-n2nc(-c3ccc(Br)cc3)c3ccccc3c2=O)cc1,110%,99.8%,100%,108%,97.8%,,109,102%,100%,
CCNc1ncnc2c1cnn2C1CCCO1 (centres undefined),94.3%,98.5%,115%,102%,108%,104%,,111%,113%,100%
Cc1cc(N2CCN(c3ccnc4cc(Cl)ccc34)CC2)nc(N2CCOCC2)n1,80.8%,59%,96.2%,108%,77.8%,,97.7,85.9%,95.7%,
CC(C)CSc1nc(N)nc2c1ncn2C1OC(CO)C(O)C1O (centres undefined),111%,103%,110%,93%,109%,103%,,116%,103%,103%
COc1cccc2c1C(=O)c1c(O)c3c(c(O)c1C2=O)C[C@](O)(C(=O)CO)C[C@H]3O[C@@H]1C[C@@H](NC(=O)CCCN(C)C2(c3ccc(F)cc3)CC3CCC2C3)[C@H](O)[C@@H](C)O1 (some centres undefined),-60.2% (active),-41% (active),-43.1% (active),-48.3% (active),-68.9% (active),,55.2,-84.8% (active),51.2%,82.4%
FC(F)(F)Oc1ccc2nc3nc4ccc[nH]c4cc3c2c1,43.9%,71.7%,69.9%,115%,31.5%,63.8%,,98.2%,56.7%,85.8%
COc1ccc(C(=O)COc2cccc(/C=C3\CSc4ccccc4C3=O)c2)cc1,-65.1% (active),-62.4% (active),6.51% (active),32.4%,84.4%,108%,,64.4%,-11.1% (active),15.1%
CC(C)CC1C(=O)N2CCC[C@H]2C2(O)O[C@](NC(=O)C3C=C4c5cccc6[nH]c(Br)c(c56)C[C@H]4N(C)C3)(C(C)C)C(=O)N12 (some centres undefined),28.6%,11.1%,63.3%,69.6%,41%,,59,61.5%,89.7%,57.7%
CCc1nnc(CNc2ccc(Cl)cc2)o1,88.6%,103%,109%,95.6%,99.2%,88.5%,,99.9%,102%,97.8%
COc1cc(/C=C/c2cc(/C=C/c3ccc(O)c(OC)c3)n(-c3c(Cl)cccc3Cl)c(=O)n2)ccc1O,4.12% (active),0.562% (active),7.53% (active),57.6%,56.3%,47.7%,,10.7%,36.3%,55.2%
CC(O)CN1CC(O)=C(c2nc3ccccc3s2)C1=N (centres undefined),93.1%,101%,116%,93.9%,106%,113%,,117%,104%,85.1%
